High-throughput results (PubChem)
POLK inh: blocks human DNA polymerase kappa activity; purified Pol kappa, fluorescent DNA synthesis assay, 10 min; Potency, µM (doses to about 107 µM), for inactives: at the top dose activity, negative = inhibition, hits mostly inhibitors; actives 0.53% (n = 400,000); AID 588579; note: % is set by controls: 0 for no effect and ±100 for the full control effect
Target sequence (Q9UBT6 whole entry, looked up): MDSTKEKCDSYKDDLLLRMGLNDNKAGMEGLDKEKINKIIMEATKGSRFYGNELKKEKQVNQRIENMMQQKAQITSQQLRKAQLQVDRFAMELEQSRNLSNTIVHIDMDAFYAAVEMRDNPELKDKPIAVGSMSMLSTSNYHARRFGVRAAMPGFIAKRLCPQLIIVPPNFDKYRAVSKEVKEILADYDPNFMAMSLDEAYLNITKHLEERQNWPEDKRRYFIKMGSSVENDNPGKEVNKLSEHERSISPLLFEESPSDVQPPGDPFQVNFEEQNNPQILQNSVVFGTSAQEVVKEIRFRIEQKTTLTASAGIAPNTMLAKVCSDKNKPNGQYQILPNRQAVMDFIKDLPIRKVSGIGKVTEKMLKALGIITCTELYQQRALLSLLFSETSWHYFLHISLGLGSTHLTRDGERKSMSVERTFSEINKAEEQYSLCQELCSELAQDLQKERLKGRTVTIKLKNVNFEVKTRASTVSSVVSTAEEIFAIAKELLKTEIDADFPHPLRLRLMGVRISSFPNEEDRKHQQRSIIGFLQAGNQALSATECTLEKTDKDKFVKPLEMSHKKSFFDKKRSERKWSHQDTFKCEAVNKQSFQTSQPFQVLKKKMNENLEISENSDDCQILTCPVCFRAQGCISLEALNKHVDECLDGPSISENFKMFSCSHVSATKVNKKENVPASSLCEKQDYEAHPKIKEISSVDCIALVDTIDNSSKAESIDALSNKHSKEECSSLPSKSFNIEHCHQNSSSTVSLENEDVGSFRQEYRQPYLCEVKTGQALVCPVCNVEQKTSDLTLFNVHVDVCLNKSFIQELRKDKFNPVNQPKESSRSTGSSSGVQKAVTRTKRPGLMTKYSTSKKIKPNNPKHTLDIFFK
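Kinetic fluorescence readout at 0 and 10 min followed reaction start with substrate at 50 nM final. Beforehand, enzyme (10 nM Pol kappa) stood 15 min with compound at room temperature; buffer-only wells were negative controls.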
L3MBTL1 block: inhibitors of human L3MBTL1. Q9Y468. AlphaScreen L3MBTL1–H3K9me1 peptide binding. Potency, µM (titrated, usually from 57.1 µM), for the others: at the top dose activity, negative = inhibition, usual class: inhibitors. actives 0.66% (n = 230,000); note: % is set by controls: 0 for no effect and ±100 for the full control effect; nearly all actives have a fitted effect of over 60% in size
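L3MBTL1 (50 nM) pre-complexed 30 min with biotinylated H3(1-15)K9me1 peptide (75 nM), then compounds added for 30 min at room temperature; AlphaScreen streptavidin donor/nickel chelate acceptor beads (10 ug/mL final) read after 30 min dark incubation.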
Pol iota inh: DNA polymerase iota (human) inhibition; Potency, µM (doses to about 115 µM), without a hit: top-dose activity, negative = inhibition, most hits filed as inhibitors; actives 1% (n = 390,000); Q9UNA4; AID 588590; Pol iota fluorescent replication assay, 10 min
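Fluorescent replication assay read twice, at 0 min and 10 min after adding 50 nM (final) substrate. Enzyme (10 nM) and compounds were first incubated 15 min at room temperature; enzyme-free buffer wells were negative controls.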
Pol eta inh: DNA polymerase eta (human) inhibition; Potency, µM (series often up to 114 µM), inactives show at the highest dose activity change, negative = inhibition, most hits filed as inhibitors; Q9Y253; AID 588591; recombinant Pol eta, fluorescent DNA replication assay; actives 1.2% (n = 390,000); note: % is set by controls: 0 for no effect and ±100 for the full control effect
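Fluorescent replication assay: 50 nM final substrate added after a 15 min room-temperature compound preincubation with 10 nM enzyme. Signal taken at 0 min and again at 10 min.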
APE1 inh: APE1 (human) endonuclease inhibition. P27695. recombinant APE1, TAMRA/BHQ-2 abasic DNA cleavage fluorescence. Potency, µM (doses to about 65.8 µM), without a hit: top-dose activity change, negative = inhibition, usual class: inhibitors. actives 0.35% (n = 350,000). AID 2517;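 note: plate controls were vehicle for no effect and reference inhibitor for full effect; nearly all actives have a fitted effect of over 55% in size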
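Substrate: short duplex with […] THF abasic site, 5'-TAMRA and 3'-BHQ-2, 50 nM final. APE1 at 0.75 nM, preincubated 15 min RT with compound. Fluorescence increase from first to third read measured activity.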
Pol beta inh: DNA polymerase beta (human) inhibition | Pol beta primer extension/strand displacement, fluorescence kinetic | Potency, µM (series often up to 114 µM), inactives show top-dose activity change, negative = inhibition, most hits filed as inhibitors | P06746 | actives 1.3% (n = 340,000); note: % is set by controls: 0 for no effect and ±100 for the full control effect
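Kinetic readout of DNA synthesis with strand displacement by Pol beta. Compound and 10 nM enzyme sit 15 min at room temperature; 50 nM substrate starts the reaction, read immediately and at 10 min.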
Active calls of the source: *; ? = inconclusive; nt = no result given; [ ] = another dose, or the depositor's remark. Shown are actives, neighbours in structure and some others; about 2.5% of the full set was active somewhere. Calls come from the whole dose curve; as a rule, active = well fitted curve in the direction sought with a large enough effect; inconclusive = small, poorly fitted or top-dose-only effect, or another doubt; inactive = no such curve, though single readings can be large; an effect the other way counts as inactive or inconclusive. Potency is the fitted concentration of half-maximal effect.

SMILES	POLK inh	L3MBTL1 block	Pol iota inh	Pol eta inh	APE1 inh	Pol beta inh
Cc1ccc(NC(=O)Cn2nnc(C(=O)NCCc3ccccc3)c2N)cc1C	?	nt	89µM*	-24%	nt	?
CC(=O)Nc1nonc1-c1nnc(SCc2ccccc2Cl)n1C	-11%	nt	21%	0%	nt	19%
O=C(CSc1nc(-c2ccc(F)cc2)cs1)NC(=O)NCc1ccco1	-41%	-25%	50µM*	?	-11%	?
N#Cc1c(NC(=O)C2CC=CCC2C(=O)O)sc2c1CCCCCC2 (configuration not stated)	-27%	-4%	-12%	?	?	18µM*
COc1ccc(C(=O)NCCn2cc(SCC(=O)Nc3ccc(C)cc3)c3ccccc32)cc1	-11%[60.1 µM]	nt	-24%	-5%	nt	-1%
CC1=NN(c2ccccc2)C(=O)/C1=C/c1cccs1	-3%	?	1.3µM*	-13%	-2%	2%
Clc1ccc(-c2ccc(-c3nn4c(-c5ccco5)nnc4s3)o2)cc1	-22%	nt	?	79µM*	nt	nt
CC[C@@H](C)CCCCC(=O)N[C@H](CCN)C(=O)N[C@@H](C(=O)N[C@H](CCN)C(=O)N[C@@H]1CCNC(=O)C([C@@H](C)O)NC(=O)[C@@H](CCN)NC(=O)[C@@H](CCN)NC(=O)[C@@H](CC(C)C)NC(=O)[C@@H](Cc2ccccc2)NC(=O)[C@@H](CCN)NC1=O)[C@@H](C)O (some centres not stated)	nt	nt	nt	nt	5%	nt
CCC(C(=O)NC1CCCC1)N(C(=O)c1snc(C(N)=O)c1N)c1ccc(OC)c(OC)c1 (configuration not stated)	0%	nt	67%	-4%	12%	-24%
COc1ccccc1N1CC(C(=O)OC(C)C(=O)Nc2ccc(F)cc2)CC1=O (configuration not stated)	nt	nt	nt	-14%	nt	nt
O=S(=O)(O)c1cc(O)c2c(O)c(N=Nc3cc(Cl)ccc3O)c(S(=O)(=O)O)cc2c1	16µM*	nt	22µM*	35µM*	12µM*	32µM*
C[C@H]1O[C@@H](O[C@H]2CC[C@@]3(C)C(CC[C@]4(C)C3C=C[C@]35OC[C@@]6(CCC(C)(C)C[C@H]63)[C@@H](O)C[C@]54C)[C@]2(C)CO)[C@H](O)[C@@H](O[C@@H]2O[C@H](CO)[C@@H](O)[C@H](O)[C@H]2O)[C@H]1O (some centres not stated)	-9%	-2%	?	8%	21µM*	nt
O=C(CSc1nnc2ccccn12)NC(=O)c1ccccc1Cl	?	-8%	28µM*	40µM*	13µM*	nt
O=c1c(-c2ccccc2)nc2cnc(N3CCOCC3)nc2n1Cc1ccc(F)cc1	-4%[60.1 µM]	nt	nt	nt	1%	nt
Cc1ccc(-c2csc3ncn(CC(=O)OC(C)C)c(=O)c23)cc1	2%	-2%	42%	-21%	9%	-19%
C#C[C@]1(O)CC[C@H]2[C@@H]3CCC4=Cc5oncc5CC4(C)[C@H]3CCC21C (some centres not stated)	-1%[60.1 µM]	nt	nt	nt	nt	nt
COC(=O)COc1c(/C=C\c2nc(O)c([N+](=O)[O-])c(=O)[nH]2)cccc1OC	-3%	0%	?	-16%	34%	12%
CC1CCN(C(=O)CN2c3ccc(Br)cc3-c3ccccc3S2(=O)=O)CC1	4%	nt	3%	-14%	nt	5%
CN(Cc1ccc(OC(F)F)cc1)C(=O)/C=C/c1ccc(S(=O)(=O)N2CCOCC2)cc1	-3%	-10%	-11%	-19%	19%	nt
CN(Cc1ccccc1)C(=O)NC1CCCCC1	0%	-5%	17%	-21%	2%	47%
COc1cc(C2C(C#N)=C(N)OC3=C2C(=O)CCC3)c([N+](=O)[O-])cc1OC (configuration not stated)	89µM*	?	7.1µM*	20µM*	1%	2%
O=Nc1c2cc(-c3ccccc3)[nH]nc-2c2ccccc12	-6%	-20%	-6%	-8%	1%	40µM*
Cc1ccc(/C=C/C2=Cc3c(sc(NC(=O)CSc4n[nH]c(N)n4)c3C#N)C(C)(C)C2)o1	nt	?	nt	nt	-7%	40µM*
CCOc1ccc(C(=O)Nc2ccc(-c3nc4cc(CC)ccc4o3)cc2)cc1	-8%	nt	89µM*	-10%	nt	0%
COc1ccc(C(=O)Nc2c(N)nc(SCC(=O)Nc3ccc(NC(C)=O)cc3)[nH]c2=O)cc1	?	nt	79µM*	?	-25%	35µM*
SMILES	POLK inh	L3MBTL1 block	Pol iota inh	Pol eta inh	APE1 inh	Pol beta inh
Cc1nc2cc(N=NC3=C(O)CCCC3=O)ccc2s1	-28%	-26%	50µM*	-16%	-1%	-26%
CS(=O)(=O)N1CCN(/[N+]([O-])=N/Oc2ccc([N+](=O)[O-])cc2[N+](=O)[O-])CC1	11%	nt	?	nt	nt	nt
Nc1c(-c2nc(-c3ccccc3)no2)nnn1CC(=O)Nc1ccccc1	7%	nt	?	nt	nt	?
COCCCNC(=O)C1CCN(C(=O)c2cnn(-c3ccccc3)c2-n2cccc2)CC1	3%	nt	24%	-17%	nt	17%
CCc1ccc2nc(NC(=O)c3ccc4c(=O)[nH]c(CN5CCOCC5)nc4c3)sc2c1	-21%	-5%	?	50µM*	-4%	79µM*
Cc1cc(C(=O)CCC(=O)NC(C)c2ccc(S(N)(=O)=O)cc2)c(C)s1 (configuration not stated)	-9%	-4%	20%	-5%	3%	nt
O=C(CN(C(=O)CCC(=O)Nc1nccs1)c1ccc2c(c1)OCO2)NCc1ccccc1	2%	nt	11%	-2%	-5%	43%
COc1ccc2[nH]c(=O)c(-c3nnn(-c4ccccc4)n3)cc2c1	15%	11%	18%	-12%	-1%	2%
Clc1ccc(-c2nnc(-c3ccc(Br)cc3)c(N3CCSCC3)n2)cc1	-3%	-4%	20%	-18%	-6%	1%
Oc1ccc(/C=N/N(Cc2ccccc2)c2ccccc2)c(O)c1O	-38%	nt	39%	-25%	?	6.3µM*
CCOC(=O)c1ccc(N2C=C(C(=O)OC)C(c3ccc(OC)c(O)c3)C(C(=O)OC)=C2)cc1	0%	nt	8%	-14%	-12%	3%
CC(=O)Nc1ccc(NC(=O)c2cc(-c3ccc(C)c(C)c3O)n[nH]2)cc1	-8%	nt	24%	-17%	-4%	2%
Cc1ccc(CCNC(=O)c2sc3nc4n(c(=O)c3c2C)CCCC4)cc1	-15%	nt	16%	-9%	nt	-14%
CC(C)Nc1nnc(SCc2cc(=O)n3ccsc3n2)s1	-18%	?	?	-17%	-6%	32µM*
Cc1coc2c1C(=O)C(=O)c1c-2ccc2c(C)cccc12	79µM*	nt	?	28µM*	-4%	20µM*
O=C(O)c1ccccc1C(=O)Nn1cnnc1	-7%	nt	-13%	-6%	22%	20%
CC(Oc1ccc(O)cc1)(P(=O)(O)O)P(=O)(O)O	13µM*	nt	nt	nt	?	nt
O=C(N/N=C/c1ccc(OC(=O)c2ccccc2)cc1)c1cccnc1	-33%	nt	?	?	?	50µM*
C#CCOc1c(/C=C\c2nc(O)c([N+](=O)[O-])c(=O)[nH]2)cc(Br)cc1OC	-43%	-1%	?	35µM*	10%	?
O=C(Nc1ccc(S(=O)(=O)Nc2cnc3ccccc3n2)cc1)c1cc(F)c(F)cc1Cl	-8%	nt	84%	-18%	-4%	26%
